The record followed here is PubChem BioAssay AID686978 (National Center for Advancing Translational Sciences (NCATS), 2013).

Each structure is given as a SMILES string. Out of some 420,000 compounds screened, about 64,000 (15%) were called active. Another 27% or so got no clear call; they are omitted. The call rests on the fitted dose curve; in most records, active means well fitted inhibition curve with a large enough effect; inconclusive means small, poorly fitted or top-dose-only effect; inactive means flat fitted curve, though single readings scatter. Not all results are given here. A call without a number means that no potency is given here.
Potency means the concentration at half of the fitted maximal effect.

A short description of this test: qHTS for Inhibitors of human tyrosyl-DNA phosphodiesterase 1 (TDP1): qHTS in cells in absence of CPT. Further: nearly all actives have a fitted effect of over 55% in size. The conditions noted are these: DT40 Tdp1-/- hTDP1 cells, no CPT, ATP luminescence, 48 h; activity change, negative = growth inhibition: at 46.2 µM (top of the series). The source says:
Human tyrosyl-DNA phosphodiesterase 1 (TDP1) is a novel repair gene, and we propose to use it as a new target for anticancer drug development. TDP1 is not an essential protein, but under treatment with topoisomerase I poison (camptothecin: CPT), TDP1 works as a critical factor for cell survival. To directly identify novel TDP1 inhibitors active in a cellular environment, we have knocked-out the Tdp1 gene in chicken DT40 cells (Tdp1-/-) and generated a complemented counterpart cells that contains a stable transfection of the human TDP1 gene (Tdp1-/-;hTDP1 cells). For the primary screen, Tdp1-/-;hTDP1 cells will be exposed to small molecules in the presence or absence of CPT, and their growth kinetics will be evaluated after 48 hours by measuring ATP activity. […] The hit compounds will then be evaluated in the presence or absence of CPT using Tdp1-/- cells. […] In tertiary assays, biochemical gel-based assays will be used to assess whether the hit compounds specifically target TDP1.
To this end, we have screened this cell line against the MLSMR in two primary screens. In one screen we add CPT and in the other we screen in the absence of CPT; this AID represents the screen where CPT was absent.
NIH Chemical Genomics Center [NCGC]
NIH Molecular Libraries Probe Centers Network [MLPCN]
Assay Submitter (PI): Yves Pommier, NCI
DT40-hTDP1 cells without 20 nM Camptothecin (add 20 microL of DMSO in 1 L of cell culture medium) were dispensed at 400 cells/5microL/well in tissue culture treated 1536-well white wall/solid bottom assay plates (Greiner Bio-One North America, NC, U.S.A.) using a Multidrop Combi 8 channel dispenser (Thermo Fisher, Waltham, MA, USA). 23 nL compounds and controls were transferred using the pin tool (Kalypsys, San Diego, CA, USA) to the assay plates. The assay plates were then incubated at 37 masculineC for a minimum 48 hr. Three microL of Cell Titer Glo solution was added to the plates and incubated at RT in dark for 30 min. Luminescence was read using ViewLux (Perkin Elmer) with 1 sec exposure slow speed, high gain and 2x binning.
Background: In qHTS, concentration-response curves come from the screen itself.
With `Cn1nnnc1SCc1cc(=O)[nH]c2ccccc12`, the Potency entry is “inactive”.
The same measure for `COc1ccccc1NC(=O)COC(=O)COc1ccccc1F`: “inactive”.
The same measure for `O=C(O)c1ccc(Nc2nc(-c3ccccc3)c3cc(Br)ccc3n2)cc1`: “inactive”.
The same measure for `Cc1ccc(NC(=S)NC(=O)c2ccc(-c3ccccc3)cc2)cc1`: 4.61 µM (active); for `O=C(Cn1cc(C(F)(F)F)ccc1=O)Nc1ccc2c(c1)OCCO2`: “inactive”; for `CCOC(=O)N1CCN(c2c(NCCN3CCN(c4ccccc4F)CC3)c(=O)c2=O)CC1`: “inactive”.
With `CC(C)c1ccc(NC(=O)Cn2nnc(C(=O)NCCc3ccccc3)c2N)cc1`, the Potency entry was “inactive”.
The same measure for `Cc1cc(=O)n2nc(N3CCCC(C(=O)NCc4cccc(Cl)c4)C3)sc2n1` (configuration not stated): “inactive”.
Regarding `COc1ccc(NC(=O)c2cccc3c2C(=O)N(CC2CCCO2)C3)cc1OC` (configuration not stated), the Potency was 23.1 µM (active).
Take `Cc1ccsc1C(=O)N[C@@H](C)c1nnc2ccccn12`: the Potency entry is “inactive”.
The entry for `CN(C)c1cccc2ccccc12` is “inactive”; for `Cc1ccc(N2C(=O)SC(N(CC(=O)O)c3ccc(C)cc3)C2=O)cc1` (configuration not stated) it is “inactive”.
The entry for `CCc1nc(SCC(=O)Nc2ccccc2OC)n[nH]1` is “inactive”; for `COc1ccc(NC(=O)CN(C)C(=O)c2cccc(S(=O)(=O)N3CCN(c4ccccc4)CC3)c2)cc1` it is 20.6 µM (active).
For `Cc1cc(C)cc(NC(=O)N2CCC(NC(=O)c3ccc(F)cc3)CC2)c1`, the Potency result was “inactive”.
The same measure for `COc1ccc(-c2cc(C(=O)NCCCN3CCOCC3)no2)cc1`: “inactive”.
On to `CC(=O)Nc1c(C)nn(-c2ccccc2)c1N1CCC(C(=O)Nc2cc(Cl)ccc2C)CC1`, for which the Potency result was “inactive”.
The same measure for `CCc1ccccc1NC(=O)c1ccc2c(c1)CCN2S(C)(=O)=O`: “inactive”; for `COc1ccccc1NC(=O)CN1CCN(S(=O)(=O)c2ccc(Br)cc2)CC1`: “inactive”.
The entry for `O=C(c1ccc(Cn2cc([N+](=O)[O-])cn2)o1)N1CCCC1` is “inactive”; for `CCc1c(C)nc(SCC(=O)NC2CCCC2)[nH]c1=O` it is “inactive”.
The same measure for `COC(=O)[C@@]12C[C@@H](CC(=O)N3CCCCC3)C(=O)N(Cc3ccc4c(c3)OCO4)C1=CCC(C)(C)C2`: 20.6 µM (active); for `O=C(Nc1ncccc1O)c1ccc(S(=O)(=O)N2CCCC2)cc1`: 18.4 µM (active); for `CCOC(=O)c1nnn(CC(=O)Nc2cccc(F)c2)c1C(=O)OCC`: “inactive”.
In the case of `CSCCC(NC(=O)COc1ccccc1)C(=O)N1CCN(c2cccc(C(F)(F)F)c2)CC1` (configuration not stated), the Potency was 13 µM (active).
The entry for `Cn1c(=NC(=O)CSCC(=O)N2CCOCC2)sc2ccccc21` is “inactive”.
In the case of `Cc1ccccc1N1CC(c2nc3ccccc3[nH]2)CC1=O` (configuration not stated), the Potency result was “inactive”.
The figure for `Cc1ccc2nnn(Cc3cccc(C(C)(C)C)c3O)c2c1` is 11.6 µM (active); for `O=C(CCn1c(SCC(=O)c2ccccc2)nc2ccccc2c1=O)NCc1ccc(F)cc1` it is “inactive”.
On to `Cc1onc(C(=O)NN)c1-c1csc(COc2ccccc2)n1`, for which the Potency result was “inactive”.
The same measure for `Cc1ccc(OCC(=O)Nc2cccc3c2CCCC3)cc1C`: “inactive”.
The same measure for `O=C(O)Cc1csc(NC(=O)CSc2nnnn2-c2ccc(O)cc2)n1`: “inactive”; for `O=[N+]([O-])c1cccc(C2=NCCS2)c1`: “inactive”.
The figure for `O=C(NCc1ccccc1)C(=O)NCC(c1ccco1)S(=O)(=O)c1ccc(Cl)cc1` (configuration not stated) is 18.4 µM (active); for `CCOC(=O)Cc1csc(NC(NC(=O)OCC)(C(F)(F)F)C(F)(F)F)n1` it is “inactive”; for `COCOCCn1cc(CN2CCS(=O)(=O)N(Cc3ccc(-c4ccc(OC)cc4)cc3)C(CC(C)C)C2=O)nn1` (configuration not stated) it is 10.3 µM (active).
In the case of `CC(C)CNC(=O)C(=O)NCC(c1ccc2c(c1)OCO2)N1CCOCC1` (configuration not stated), the Potency entry is “inactive”.
The entry for `S=C(NCCc1ccccc1)N1CCCCC1` is “inactive”; for `CCC1(CC)NC(=O)N(CC(=O)OCC(=O)Nc2ccc(C(F)(F)F)cc2)C1=O` it is “inactive”; for `Cn1cc(CCC(=O)N2CCCC(C(=O)c3ccc(C(C)(C)C)cc3)C2)cn1` (configuration not stated) it is 20.6 µM (active).
The entry for `COc1ccc(C(=O)Nc2cccnc2)cc1C(=O)Nc1cccnc1` is “inactive”; for `CC(=O)c1ccc(S(=O)(=O)N2CCN(C(=O)/C=C/c3ccc4ccccc4n3)CC2)cc1` it is “inactive”.
The same measure for `COc1ccc(Cn2ccnc2SCC(=O)NCc2ccco2)cc1`: “inactive”.
For the molecule `CCOC(=O)N1CCC(Nc2c(NCCCN3CCN(c4ccc(OC)cc4)CC3)c(=O)c2=O)CC1`, the Potency entry is “inactive”.
The entry for `CCOc1ccc(OCC)c(NS(=O)(=O)c2ccc3[nH]c(=O)ccc3c2)c1` is “inactive”; for `COC(CNC(=O)c1ccc2c(c1)ncn2-c1cc(C)cc(C)c1)OC` it is “inactive”; for `CC1(C)CC(=O)C2=C(C1)N=C1SCCC(=O)N1C2c1ccc(C(F)(F)F)cc1` (configuration not stated) it is “inactive”.
The entry for `NC(=O)COc1ccccc1C(=O)NC12CC3CC(CC(C3)C1)C2` is “inactive”; for `Cc1nnc(SCC(=O)NCc2ccccc2Cl)c2nn(-c3ccccc3)c(C)c12` it is 23.1 µM (active); for `COc1ccc(S(=O)(=O)N2CCOCC2)c(C)c1C` it is “inactive”.
The entry for `Cc1ccc(Cc2cncc(O)c2)cc1S(=O)(=O)O` is “inactive”.
Regarding `C1CC1Cc1noc(CN2CCN(CC3CC3)CC2)n1`, the Potency entry was “inactive”.
